# Source: PubChem BioAssay AID463117 (University of Pittsburgh Molecular Library Screening Center, 2010)
# The other results are listed elsewhere or left out. The source made the active and inactive calls.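 The calls were made as follows: active = mean protection from necroptosis of at least 50% over duplicate tests; inactive = mean protection below 50%.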
# Assay: inhibitors of zVAD-triggered necroptosis in L929, confirmation, L929 cells, duplicate runs (AID 463117);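 also: 0% = cells with zVAD alone and 100% = vehicle cells without zVAD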
# Settings: L929 zVAD-induced necroptosis rescue, ATP luminescence, 24 h; at 10 µM; hits give high values
structure (smiles),measurement,value
COC(=O)N1C(c2ccccc2)C1c1ccccc1 (stereo unspecified),activation (protection from necroptosis),91.7% (active)
